Bioassay records (PubChem BioAssay)
The list is not random: actives were taken first. Their share in the collection is about 6.3%.
A340 absorber = compounds absorbing at 340 nm | compound absorbance at 340 nm, fold over control | fold change at 10 µM | 65,000 tested, under 10 active | AID 708;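 active means at 10 µM dose, initial 340 nm absorbance at least 2 fold that of control wells; inactive means change under 2 fold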;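 further: initial absorbance extrapolated from kinetic A340 decline of NADH oxidation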
DPM-DC inhibit = inhibitors of Streptococcus pneumoniae diphosphomevalonate decarboxylase; purified DPM-DC, PK/LDH coupled NADH fluorescence; calls only at 10 µM; AID 556; hit rate 0.49% among 65,000;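 active means the 320 compounds with the highest percent inhibition in the single-dose primary screen, excluding strongly autofluorescent ones, cut at about 32% in these data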;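 further: kinetic rate of NADH fluorescence loss reporting ADP formed by the decarboxylase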
MK inhibit = inhibitors of Streptococcus pneumoniae mevalonate kinase | inhibition, % at 10 µM | purified MK, PK/LDH-coupled NADH absorbance 340 nm | hit rate 0.48% among 65,000;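 active means ranked among the strongest by inhibition in the single 10 µM screen, a fixed top-ranked set picked for dose follow-up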
NADH coupling = inhibition of NAD/NADH coupling enzymes, library profiling; IC50, µM (series often up to 10 µM), for inactives: at the top dose inhibition; AID 774; coupled PK/LDH NADH assays, four targets; hit rate 0.02% among 65,000;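 active means single-dose screening hits from any of four coupled enzyme assays that gave an IC50 when retested across doses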;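 further: the DPM-DC format reads NADH fluorescence rather than 340 nm absorbance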
Fluor 339 460 = intrinsic fluorescence of library compounds, ex339/em460 – biochemical, MLSMR library, data from DPM-DC assay, artefact control, profiling panel; compound autofluorescence, ex339/em460 nm, NADH buffer; hits give high values; 1 = no-compound wells, NADH background; fluorescence fold increase at 10 µM; hit rate 5.5% among 65,000; AID 709;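 active means at 10 µM, mean starting fluorescence two-fold or more over control wells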;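 further: signal is the first read of a kinetic run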
PMK inhibit = S. pneumoniae PMK inhibition. purified PMK, PK/LDH-coupled NADH absorbance 340 nm. inhibition, % at 10 µM. hit rate 0.49% among 65,000. AID 539;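 active means top-ranked compounds by inhibition in the single 10 µM screen, taking a fixed number of the strongest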;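 further: 0% = full reaction with DMSO carrier and 100% = background rate without enzyme reaction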
* marks the source's active call; other numbers are inactive results; i = inactive; x = not tested or not shown; + = active, no number.

SMILES	A340 absorber	DPM-DC inhibit	MK inhibit	NADH coupling	Fluor 339 460	PMK inhibit
FC(F)(F)c1cc(-c2ccco2)nc(-n2nnc3ccccc32)n1	1	+	5.0	11.0%	2.39*	11.0
CCOc1ccc2oc(-c3ccccc3)c(C(=O)N3CCN(CCO)CC3)c2c1	1.02	x	1.0	4.0%	3.37*	6.0
CCOc1ccc(CNC(=O)C2CCN(S(=O)(=O)N3CCCC3)CC2)cc1OC	1.02	i	0.0	9.0%	1.06	26.0*
COc1ccc(CCNC(=O)CSc2nc(-c3ccco3)cc(C(F)(F)F)n2)cc1OC	1.11	i	4.0	3.0%	1.07	4.0
COc1ccc2nc(Nc3nc(C)c(C(C)=O)s3)sc2c1	1.04	i	9.0	7.0%	2.04*	11.0
c1ccc(NC(=NCc2ccco2)c2ccccc2)cc1	1	i	0.0	9.0%	1.13	27.0*
COc1ccc(OC)c(NC(=O)CN2C(=O)c3ccccc3S2(=O)=O)c1	0.99	i	1.0	0.0%	1.15	0.0
CCc1ccc2[nH]c(=O)c(CN(Cc3ccc(OC)cc3)Cc3nnnn3CCOC)cc2c1	1.06	i	9.0	6.0%	1.35	0.0
COc1ccc(CC(=O)N(Cc2cc3cc(OC)ccc3[nH]c2=O)C(C)C)cc1	1.09	i	7.0	11.0%	2.58*	8.0
CCCCCOC(=O)C1=C(C)N(C)C(=O)NC1c1cc(Br)c(O)c(OC)c1 (configuration not stated)	1	i	8.0	3.0%	1	10.0
CCC1(C(=O)OC)NC(c2ccccc2OC)C2C(=O)N(C)C(=O)C21 (configuration not stated)	0.99	i	0.0	5.0%	1.04	16.0
CC(=O)c1c(C)nn(CC(O)Cn2c3c(c4cc(C)ccc42)CCCC3=O)c1C (configuration not stated)	1.09	x	11.0	8.0%	5.18*	4.0
CCc1nc2oc3cc(OC)ccc3c(=O)c2c(=O)n1Cc1ccco1	1	i	9.0	8.0%	1.11	9.0
COCC(=O)N(Cc1cc2cc(OC)ccc2[nH]c1=O)c1ccc(C)cc1	1.08	x	1.0	9.0%	2.1*	16.0
COc1cccc(C(=O)Nc2ccc(NC(=O)C(C)C)nc2)c1	1	+	11.0	16.0%	1.23	2.0
N#CC1=C2C=CC=CN2CC1=O	1.04	x	6.0	8.0%	2.26*	9.0
C=CCn1c(NCc2ccccc2)nc2ccccc21	0.99	i	0.0	8.0%	1.04	25.0*
N#Cc1cc2c(=O)n3ccccc3nc2n(CCN2CCOCC2)c1=O	1.07	x	4.0	8.0%	3.87*	12.0
N#Cc1c(NC(=O)COC(=O)C2CC3C=CC2C3)oc(-c2ccccc2)c1-c1ccccc1 (configuration not stated)	1.03	i	4.0	2.0%	1.27	0.0
Cc1ccc2cccc(SCC(=O)NCc3ccco3)c2n1	1.05	x	8.0	8.0%	3.85*	8.0
Cn1nnnc1Sc1nc(-c2cccnc2)nc2ccccc12	1.05	i	3.0	4.0%	1.02	8.0
CCOC(=O)N1CCN(C(=O)c2cnn3c(C)c(Cc4ccc(C)cc4)c(C)nc23)CC1	1.03	x	3.0	9.0%	4.13*	15.0
CCCc1c(C)c2ccc(OCC(C)=O)cc2oc1=O	1.08	x	6.0	6.0%	5.1*	6.0
CC(=O)c1c(C)nn(C(C)CC(=O)O)c1C (configuration not stated)	0.99	i	0.0	1.0%	1.02	0.0
Cc1ccc2nc(-c3ccc4c(c3)OCCO4)cc(C(=O)O)c2c1	1.03	i	0.0	2.0%	1.2	0.0
SMILES	A340 absorber	DPM-DC inhibit	MK inhibit	NADH coupling	Fluor 339 460	PMK inhibit
CCn1c(=O)c(-[n+]2ccccc2)c(O)c2ccccc21	1.04	i	12.0	9.0%	1.09	14.0
CCOC(=O)c1cnc2cc3c(cn2c1=O)CCCC3	1.15	x	5.0	11.0%	5.02*	16.0
CS(=O)(=O)Nc1ccccc1C(=O)NCc1ccco1	1.02	x	9.0	5.0%	3.87*	0.0
COc1ccccc1C1/C(=C(\O)c2c(C)nc3c(C)cccn23)C(=O)C(=O)N1CCCN(C)C (configuration not stated)	0.99	i	9.0	2.0%	0.98	0.0
Cc1cccc(/N=C/c2c(O)n(-c3cc(Cl)ccc3N3CCOCC3)c(=O)c3ccccc23)n1	1.03	i	0.0	4.0%	1.4	12.0
Cc1ccc(Cn2c(=N)c(C(=O)NCc3ccco3)cc3c(=O)n4ccccc4nc32)cc1	1.01	i	0.0	6.0%	1.89	17.0
COc1cc(C)nc(Nc2nc(C)c(C(C)=O)s2)n1	1.14	i	1.0	3.0%	1.07	4.0
Cn1c(CN2CCOCC2)nnc1SCC(=O)NC1CCCCC1	1	i	6.0	2.0%	1.16	0.0
O=c1c2ccccc2nc(-c2ccccc2)n1CCN1CCOCC1	1.01	i	10.0	7.0%	1.08	11.0
N#Cc1c(C(F)(F)F)cc(-c2ccco2)nc1SCc1ccncc1	1.07	+	8.0	18.0%	2.57*	7.0
c1ccc(-n2nnnc2SCc2cccc3nsnc23)cc1	0.98	i	0.0	3.0%	1.1	10.0
CN(c1cccc(NC(=O)Cc2ccccc2)c1)S(C)(=O)=O	1.04	i	11.0	8.0%	1.06	7.0
Cc1cc(C(=O)N2CCN(CCc3ccccc3)CC2)no1	1.01	i	8.0	6.0%	1.14	9.0
CCCC(=O)N1CCN(c2nc(CC(C)C)c3c(c2C#N)CCC3)CC1	1.04	x	9.0	5.0%	2.2*	1.0
O=C(CNC(=O)c1ccc(Cl)cc1)NCCCn1ccnc1	1.01	i	0.0	5.0%	1.11	14.0
CC(=O)c1cc2c(cc1NC(=O)c1ccc(-n3nc(C)cc3C)cc1)OCO2	1.04	x	4.0	10.0%	2.11*	15.0
CCN(CC)S(=O)(=O)c1cc(C(=O)n2cccn2)c(Cl)cc1Cl	1.05	i	2.0	4.0%	1.12	11.0
CCOC(=O)c1oc2ccc3c(c2c1C)C(=O)CC1(CCN(C(=O)OCC)CC1)O3	1.03	i	9.0	5.0%	1.47	5.0
CCOc1ccc(-c2nc(C#N)c(N3CCCCCC3)o2)cc1	1	x	9.0	4.0%	2.43*	11.0
Nc1nc(-c2ccco2)c(-c2ccco2)s1	1.08	i	1.0	6.0%	1.07	16.0
Cc1cc(C)n2nc(CC(=O)NC3CCCCCC3)nc2n1	1.01	i	2.0	8.0%	1.04	22.0
COc1ccc(-c2cc(C(F)F)n3ncc(C(=O)N4CCN5CCCC5C4)c3n2)cc1 (configuration not stated)	1.13	x	13.0	9.0%	3.56*	5.0
Cc1oc(C(=O)O)cc1COc1ccc2c(C)cc(=O)oc2c1	1.14	i	1.0	5.0%	2.1*	1.0
